Key:
Experiment in all cases: DAPPL (digital affinity profiling via proximity ligation, sequencing); 10 mM Tris-HCl pH 7.5, 50 mM NaCl, 1 mM DTT, 4% glycerol, room temperature, 30 min; GST-TFs on glutathione beads, 16-mer random dsDNA library, 0.1% formaldehyde crosslink after washing; high values mean tight binding
[1] = biological target: T1, FEV (Homo sapiens, UniProt Q99581 1-238); conditions: protein: recombinant; tags: N-terminal GST; dsDNA, one strand shown
T1 sequence: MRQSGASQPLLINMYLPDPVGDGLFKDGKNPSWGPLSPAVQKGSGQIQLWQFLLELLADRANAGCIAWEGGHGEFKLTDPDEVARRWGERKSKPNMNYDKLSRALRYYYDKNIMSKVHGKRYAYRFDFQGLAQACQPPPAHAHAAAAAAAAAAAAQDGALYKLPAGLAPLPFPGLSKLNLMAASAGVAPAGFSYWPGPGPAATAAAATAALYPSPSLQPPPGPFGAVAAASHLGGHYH
Method in brief: (§1)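 Yeast served to express human transcription factors as GST fusions, which were then captured on glutathione beads and labelled with DNA barcodes. Pooled with a tag-only sample, they were incubated with 200 nmole of a 16-mer random double-stranded DNA library for 30 min at room temperature in Tris/NaCl/DTT/glycerol buffer, washed, crosslinked with 0.1% formaldehyde, ligated by proximity, amplified by PCR and sequenced. Dividing each hexamer's read frequency for a factor by its frequency for the tag-only sample gives the binding signal.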

[2] = biological target: ETV5 (Homo sapiens, UniProt P41161 1-510); conditions: protein: recombinant; tags: N-terminal GST; dsDNA, one strand shown
Chain of ETV5 (P41161 whole entry): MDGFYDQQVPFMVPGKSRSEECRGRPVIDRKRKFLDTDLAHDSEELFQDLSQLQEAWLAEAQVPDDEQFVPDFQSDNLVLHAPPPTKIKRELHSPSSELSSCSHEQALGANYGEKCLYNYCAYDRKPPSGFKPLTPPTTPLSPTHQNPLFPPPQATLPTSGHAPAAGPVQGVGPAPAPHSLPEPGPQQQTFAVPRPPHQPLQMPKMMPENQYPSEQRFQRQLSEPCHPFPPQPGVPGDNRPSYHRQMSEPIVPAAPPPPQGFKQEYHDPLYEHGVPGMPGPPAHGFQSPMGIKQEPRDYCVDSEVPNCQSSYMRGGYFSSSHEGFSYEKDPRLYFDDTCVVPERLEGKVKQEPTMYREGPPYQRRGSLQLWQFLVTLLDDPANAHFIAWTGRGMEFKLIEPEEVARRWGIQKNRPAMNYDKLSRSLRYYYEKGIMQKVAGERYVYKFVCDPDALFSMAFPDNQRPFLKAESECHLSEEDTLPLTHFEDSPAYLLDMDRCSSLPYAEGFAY
Method in brief: as §1

[3] = biological target: HSF1 (Homo sapiens, UniProt Q00613 1-529); conditions: protein: recombinant; tags: N-terminal GST; chain copies: 3; dsDNA, one strand shown
Chain of HSF1 (Q00613 whole entry): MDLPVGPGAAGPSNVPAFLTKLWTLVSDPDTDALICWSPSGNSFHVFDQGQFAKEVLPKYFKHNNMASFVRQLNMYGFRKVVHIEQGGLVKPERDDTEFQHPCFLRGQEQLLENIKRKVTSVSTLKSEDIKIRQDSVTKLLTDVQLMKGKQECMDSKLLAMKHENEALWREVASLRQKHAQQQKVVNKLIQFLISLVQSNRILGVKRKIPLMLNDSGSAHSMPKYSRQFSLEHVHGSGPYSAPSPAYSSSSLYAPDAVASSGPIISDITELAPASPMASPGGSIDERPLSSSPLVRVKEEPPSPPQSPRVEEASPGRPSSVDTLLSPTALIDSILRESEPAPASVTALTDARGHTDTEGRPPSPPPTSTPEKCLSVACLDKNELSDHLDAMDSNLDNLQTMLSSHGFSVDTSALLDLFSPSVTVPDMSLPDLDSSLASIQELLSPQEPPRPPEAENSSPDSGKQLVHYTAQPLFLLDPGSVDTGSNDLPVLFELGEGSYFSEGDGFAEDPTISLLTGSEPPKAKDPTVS
Method in brief: as §1

[4] = biological target: T2, SPIC (Homo sapiens, UniProt Q8N5J4 1-248); conditions: protein: recombinant; tags: N-terminal GST; dsDNA, one strand shown
T2 sequence: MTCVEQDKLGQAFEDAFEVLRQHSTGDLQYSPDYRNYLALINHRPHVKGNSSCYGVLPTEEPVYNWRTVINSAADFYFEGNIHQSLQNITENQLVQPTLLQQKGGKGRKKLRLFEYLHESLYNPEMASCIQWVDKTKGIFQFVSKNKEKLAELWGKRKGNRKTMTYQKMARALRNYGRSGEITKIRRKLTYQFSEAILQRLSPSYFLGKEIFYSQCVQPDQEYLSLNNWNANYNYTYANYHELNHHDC
Method in brief: as §1

[5] = biological target: ELF4 (Homo sapiens, UniProt Q99607 1-663); conditions: protein: recombinant; tags: N-terminal GST; dsDNA, one strand shown
Chain of ELF4 (Q99607 whole entry): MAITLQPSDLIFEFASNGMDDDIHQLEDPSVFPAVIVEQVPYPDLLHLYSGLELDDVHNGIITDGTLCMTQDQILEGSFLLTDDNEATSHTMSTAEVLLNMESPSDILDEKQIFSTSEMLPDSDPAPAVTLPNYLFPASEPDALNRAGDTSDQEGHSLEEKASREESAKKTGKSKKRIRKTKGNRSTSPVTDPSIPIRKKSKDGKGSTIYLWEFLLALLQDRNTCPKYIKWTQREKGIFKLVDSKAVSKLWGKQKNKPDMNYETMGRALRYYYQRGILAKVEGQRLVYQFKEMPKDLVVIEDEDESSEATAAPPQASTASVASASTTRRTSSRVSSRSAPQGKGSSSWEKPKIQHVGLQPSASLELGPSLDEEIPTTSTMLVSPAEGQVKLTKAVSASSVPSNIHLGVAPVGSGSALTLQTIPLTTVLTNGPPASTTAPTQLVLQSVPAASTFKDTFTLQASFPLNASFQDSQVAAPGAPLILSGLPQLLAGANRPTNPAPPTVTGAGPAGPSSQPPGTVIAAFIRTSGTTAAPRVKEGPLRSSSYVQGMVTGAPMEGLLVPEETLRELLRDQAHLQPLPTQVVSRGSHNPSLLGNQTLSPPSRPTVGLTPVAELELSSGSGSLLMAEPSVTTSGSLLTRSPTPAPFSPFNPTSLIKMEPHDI
Method in brief: as §1

[6] = biological target: T3, ELK4 (Homo sapiens, UniProt P28324-2 1-405); conditions: protein: recombinant; tags: N-terminal GST; dsDNA, one strand shown
T3 sequence: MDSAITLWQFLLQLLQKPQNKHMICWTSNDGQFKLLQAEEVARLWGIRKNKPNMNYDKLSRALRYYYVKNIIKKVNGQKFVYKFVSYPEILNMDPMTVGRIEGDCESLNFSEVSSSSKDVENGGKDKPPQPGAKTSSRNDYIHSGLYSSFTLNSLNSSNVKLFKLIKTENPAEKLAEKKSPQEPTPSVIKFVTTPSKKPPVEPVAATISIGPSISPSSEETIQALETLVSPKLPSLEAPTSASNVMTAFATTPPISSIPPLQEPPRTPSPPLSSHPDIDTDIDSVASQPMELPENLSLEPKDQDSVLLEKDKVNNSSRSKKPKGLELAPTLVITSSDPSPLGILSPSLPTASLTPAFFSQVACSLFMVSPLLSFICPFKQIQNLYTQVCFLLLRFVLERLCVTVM
Method in brief: as §1

[7] = biological target: T4, ETV2 (Homo sapiens, UniProt O00321 1-342); conditions: protein: recombinant; tags: N-terminal GST; dsDNA, one strand shown
T4 sequence: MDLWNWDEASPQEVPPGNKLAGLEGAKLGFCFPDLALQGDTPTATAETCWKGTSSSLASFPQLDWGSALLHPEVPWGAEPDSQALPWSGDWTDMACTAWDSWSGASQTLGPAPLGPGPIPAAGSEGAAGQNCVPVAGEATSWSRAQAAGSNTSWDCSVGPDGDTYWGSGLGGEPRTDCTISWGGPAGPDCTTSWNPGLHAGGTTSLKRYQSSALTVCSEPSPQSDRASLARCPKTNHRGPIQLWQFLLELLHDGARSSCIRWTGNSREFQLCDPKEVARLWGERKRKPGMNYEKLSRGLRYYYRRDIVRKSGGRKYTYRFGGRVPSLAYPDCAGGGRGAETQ
Method in brief: as §1

[8] = biological target: T5, ELF3 (Homo sapiens, UniProt P78545 1-371); conditions: protein: recombinant; tags: N-terminal GST; dsDNA, one strand shown
T5 sequence: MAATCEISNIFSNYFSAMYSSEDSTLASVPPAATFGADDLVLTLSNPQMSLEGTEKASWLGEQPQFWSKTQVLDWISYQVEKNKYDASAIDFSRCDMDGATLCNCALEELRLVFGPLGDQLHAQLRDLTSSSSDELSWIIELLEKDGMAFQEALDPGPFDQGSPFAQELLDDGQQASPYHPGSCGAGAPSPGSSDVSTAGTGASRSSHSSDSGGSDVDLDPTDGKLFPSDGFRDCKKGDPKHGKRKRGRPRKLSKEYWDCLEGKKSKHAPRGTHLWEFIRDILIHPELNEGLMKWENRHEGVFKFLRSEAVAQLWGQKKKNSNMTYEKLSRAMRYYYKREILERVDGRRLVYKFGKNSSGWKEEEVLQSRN
Method in brief: as §1

[9] = biological target: CRX (Homo sapiens, UniProt O43186 1-299); conditions: protein: recombinant; tags: N-terminal GST; dsDNA, one strand shown
Chain of CRX (O43186 whole entry): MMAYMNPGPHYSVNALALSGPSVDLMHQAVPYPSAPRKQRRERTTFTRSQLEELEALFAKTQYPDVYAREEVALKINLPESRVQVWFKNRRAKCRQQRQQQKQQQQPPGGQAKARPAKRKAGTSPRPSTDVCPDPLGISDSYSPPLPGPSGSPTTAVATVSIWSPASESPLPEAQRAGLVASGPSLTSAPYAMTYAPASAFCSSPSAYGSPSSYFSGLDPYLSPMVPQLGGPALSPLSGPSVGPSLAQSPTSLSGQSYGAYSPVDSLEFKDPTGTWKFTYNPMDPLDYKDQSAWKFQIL
Method in brief: as §1

[10] = biological target: ETV1 (Homo sapiens, UniProt P50549 1-477); conditions: protein: recombinant; tags: N-terminal GST; dsDNA, one strand shown
Chain of ETV1 (P50549 whole entry): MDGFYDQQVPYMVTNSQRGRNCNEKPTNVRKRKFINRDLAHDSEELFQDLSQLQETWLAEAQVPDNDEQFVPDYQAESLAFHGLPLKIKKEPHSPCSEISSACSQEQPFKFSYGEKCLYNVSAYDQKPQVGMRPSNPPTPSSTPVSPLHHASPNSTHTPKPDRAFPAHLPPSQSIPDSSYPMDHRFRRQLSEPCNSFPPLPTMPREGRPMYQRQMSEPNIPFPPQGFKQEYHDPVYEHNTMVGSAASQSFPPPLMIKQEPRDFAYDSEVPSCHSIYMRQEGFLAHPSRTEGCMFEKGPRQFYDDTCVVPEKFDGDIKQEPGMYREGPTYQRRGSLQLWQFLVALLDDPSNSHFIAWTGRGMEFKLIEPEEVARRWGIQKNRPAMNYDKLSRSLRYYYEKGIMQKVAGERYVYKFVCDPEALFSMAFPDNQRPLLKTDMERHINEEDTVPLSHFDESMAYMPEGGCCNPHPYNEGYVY
Method in brief: as §1

TTTCGG
binding signal [1]: 1.15 fold enrichment (6-mer frequency, TF over GST control)
binding signal [2]: 1.13 fold enrichment (6-mer frequency, TF over GST control)
binding signal [3]: 1.39 fold enrichment (6-mer frequency, TF over GST control)
binding signal [4]: 1.05 fold enrichment (6-mer frequency, TF over GST control)
binding signal [5]: 1.21 fold enrichment (6-mer frequency, TF over GST control)
binding signal [6]: 1.14 fold enrichment (6-mer frequency, TF over GST control)
binding signal [7]: 1.16 fold enrichment (6-mer frequency, TF over GST control)
binding signal [8]: 1.22 fold enrichment (6-mer frequency, TF over GST control)
binding signal [9]: 1.25 fold enrichment (6-mer frequency, TF over GST control)
binding signal [10]: 1.31 fold enrichment (6-mer frequency, TF over GST control)

From paper PMC7862700, “An all-to-all approach to the identification of sequence-specific readers for epigenetic DNA modifications on cytosine”
